Reference: article PMC10726135, “HNF4α isoforms regulate the circadian balance between carbohydrate and lipid metabolism in the liver”
The full ranking holds about 18,000 sequences; the median of “log2 normalized intensity” is about 0.39, and the highest 2% start at about 6.6. The list comes from a sample in which the highest values are over-represented; it also holds similar and randomly drawn sequences.

The sequences below were run against T1, HNF4alpha2 (COS-7 nuclear extract) (Homo sapiens, UniProt P41235 1-474) (assay: protein-binding microarray; COS-7 nuclear extract on double-stranded Agilent 4x180k PBM; binding buffer, salt, pH and temperature not given in the material; high values mean tight binding). Details: chain copies: 2; label: 3' end of strand 1 on the slide; dsDNA, one strand shown.
T1 sequence: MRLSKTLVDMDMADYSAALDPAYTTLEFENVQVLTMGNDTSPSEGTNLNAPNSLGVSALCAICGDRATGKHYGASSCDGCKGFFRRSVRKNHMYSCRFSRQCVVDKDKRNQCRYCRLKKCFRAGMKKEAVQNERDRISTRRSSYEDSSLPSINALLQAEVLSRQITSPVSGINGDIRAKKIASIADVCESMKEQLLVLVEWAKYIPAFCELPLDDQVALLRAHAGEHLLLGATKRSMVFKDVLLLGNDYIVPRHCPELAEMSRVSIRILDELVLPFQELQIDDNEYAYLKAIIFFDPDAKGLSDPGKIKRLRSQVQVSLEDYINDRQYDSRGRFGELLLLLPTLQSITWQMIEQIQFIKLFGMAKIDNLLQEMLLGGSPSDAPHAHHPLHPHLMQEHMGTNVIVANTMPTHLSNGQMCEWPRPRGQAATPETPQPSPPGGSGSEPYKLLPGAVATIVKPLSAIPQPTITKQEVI
Summary of the method: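 Double-stranded oligonucleotides of ~60 nt, representing ~44,000 test sequences in quadruplicate, made up a custom Agilent SurePrint G3 4x180k array. Nuclear extracts from COS-7 cells transiently transfected by CaPO4 with a human HNF4α isoform expression vector were applied, and bound HNF4α was imaged at 2-µm resolution on an Agilent G2565CA scanner. Binding signal refers to the background-corrected, normalized gProcessedSignal output of Agilent software.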

First: TTAGCCCAGTGAGACCCATTTTGGACTTTGGCCTAGGGAGATTAGAGTATCGGTCGA
Second: TTGGACTTTGACCTCCAAAATTATAAGTCAGCCTAGGGAGATTAGAGTATCGGTCGA
The binding signal of the first is lower: 6.34 log2 normalized intensity for the first, 8.25 log2 normalized intensity for the second.

First: CCTCTCTCTCTCTCTCTCACACACACACACGCCTAGGGAGATTAGAGTATCGGTCGA
Second: CTTACTTGGCATCATCAAACAAGATTTATCGCCTAGGGAGATTAGAGTATCGGTCGA
The binding signal of the first is higher: 2.09 log2 normalized intensity for the first, -0.732 log2 normalized intensity for the second.

First: TGTAGGTAAGCACAAAGTACAGCTTTTTGTGCCTAGGGAGATTAGAGTATCGGTCGA
Second: TATAAAGGTCAACTGCCCTCTCAAATTACAGCCTAGGGAGATTAGAGTATCGGTCGA
The binding signal of the first is lower: 1.13 log2 normalized intensity for the first, 1.51 log2 normalized intensity for the second.

Going from “TTTTAAAATAGATAAGTCCCTAAGAGGAATGCCTAGGGAGATTAGAGTATCGGTCGA” to “ACAAATGAGGGGACAAAGTTCGTGGAAAGTGCCTAGGGAGATTAGAGTATCGGTCGA”, the binding signal rises from -0.74 log2 normalized intensity to 2.91 log2 normalized intensity.

First: GAGCCTGCACGCCTGTTCACATTCCAGTGTGCCTAGGGAGATTAGAGTATCGGTCGA
Second: GACAGGATATTTTGAGGGCTCAAAGGTTACGCCTAGGGAGATTAGAGTATCGGTCGA
The binding signal of the first is lower: -0.595 log2 normalized intensity for the first, 5.37 log2 normalized intensity for the second.

Compared with “TGACCTTTGCATTCTTACCCAAGCCCCAAAGCCTAGGGAGATTAGAGTATCGGTCGA”, “CCCTAATTACATATTAACCTTTGCCCCAGCGCCTAGGGAGATTAGAGTATCGGTCGA” is higher in binding signal: 3.73 log2 normalized intensity for the first, 6.63 log2 normalized intensity for the second.

First: GGGTATGAATTTAACCTTTGCTCTCTGAAAGCCTAGGGAGATTAGAGTATCGGTCGA
Second: TTTTTTTTCTTAATTGCCCTTTGCCCTTTGGCCTAGGGAGATTAGAGTATCGGTCGA
The binding signal of the first is lower: 5.68 log2 normalized intensity for the first, 8.54 log2 normalized intensity for the second.

First: ATATTAACCTTTGCCCCAGCTGTCACCCAGGCCTAGGGAGATTAGAGTATCGGTCGA
Second: CTACAGGGTATGAATTTAACCTTTGCTCTCGCCTAGGGAGATTAGAGTATCGGTCGA
The binding signal of the first is lower: 5.03 log2 normalized intensity for the first, 6.87 log2 normalized intensity for the second.

Compared with “ACAGTAGACTTTTTTTTTCTTAATTGCCCTGCCTAGGGAGATTAGAGTATCGGTCGA”, “ACTTTGCCCTTTTTTTCTCTCCCCTTTTAAGCCTAGGGAGATTAGAGTATCGGTCGA” is lower in binding signal: 2.84 log2 normalized intensity for the first, 2.54 log2 normalized intensity for the second.

First: CCATCCTACAGGGTATGAATTTAACCTTTGGCCTAGGGAGATTAGAGTATCGGTCGA
Second: TTTCTTAATTGCCCTTTGCCCTTTGCCCAAGCCTAGGGAGATTAGAGTATCGGTCGA
The binding signal of the first is lower: 4.2 log2 normalized intensity for the first, 8.01 log2 normalized intensity for the second.

Going from “AGACTTTTTTTTTCTTAATTGCCCTTTGCCGCCTAGGGAGATTAGAGTATCGGTCGA” to “ATTACATATTAACCTTTGCCCCAGCTGTCAGCCTAGGGAGATTAGAGTATCGGTCGA”, the binding signal rises from 4.26 log2 normalized intensity to 5.74 log2 normalized intensity.

Compared with “AAAGGTCATTTCTGCTTGCAACCAAAGGAGGCCTAGGGAGATTAGAGTATCGGTCGA”, “GCAGATGTGTCTTTATAACAGACTGTAGGCGCCTAGGGAGATTAGAGTATCGGTCGA” is lower in binding signal: 1.52 log2 normalized intensity for the first, 0.596 log2 normalized intensity for the second.

First: GCCAAGCTCTGGGCTAGTCCCTGAGTATTAGCCTAGGGAGATTAGAGTATCGGTCGA
Second: TCCCTCTGCTCCCCTGGCCTCACCCTTGTCGCCTAGGGAGATTAGAGTATCGGTCGA
The binding signal of the first is lower: -0.902 log2 normalized intensity for the first, 2.72 log2 normalized intensity for the second.

First: ATTCCAAAAAGCTTTTGTCATGACCTTCGCGCCTAGGGAGATTAGAGTATCGGTCGA
Second: AAGGATCAAGGACCTGCTCTGGGGCTACCTGCCTAGGGAGATTAGAGTATCGGTCGA
The binding signal of the first is higher: 4.71 log2 normalized intensity for the first, -0.978 log2 normalized intensity for the second.

Going from “ATTTCTAGGTTTGATCTTTGCCCTACAATTGCCTAGGGAGATTAGAGTATCGGTCGA” to “TTGCCCTTTGCCCAACCCTCTCCCACTCCCGCCTAGGGAGATTAGAGTATCGGTCGA”, the binding signal falls from 5.51 log2 normalized intensity to 4.91 log2 normalized intensity.

Going from “TAATTGCCCTTTGCCCTTTGCCCAACCCTCGCCTAGGGAGATTAGAGTATCGGTCGA” to “TCAGTTTCATTGCACTTTGCCCTCTCTTCAGCCTAGGGAGATTAGAGTATCGGTCGA”, the binding signal falls from 7.02 log2 normalized intensity to 6.57 log2 normalized intensity.

Going from “TCCTCAGGGAATTTCTAGGTTTGATCTTTGGCCTAGGGAGATTAGAGTATCGGTCGA” to “ATAATTCAGTTTCATTGCACTTTGCCCTCTGCCTAGGGAGATTAGAGTATCGGTCGA”, the binding signal rises from 2.95 log2 normalized intensity to 8.65 log2 normalized intensity.

First: GCCCTTTGCCCTTTGCCCAACCCTCTCCCAGCCTAGGGAGATTAGAGTATCGGTCGA
Second: AGGGAATTTCTAGGTTTGATCTTTGCCCTAGCCTAGGGAGATTAGAGTATCGGTCGA
The binding signal of the first is lower: 5.55 log2 normalized intensity for the first, 6.85 log2 normalized intensity for the second.

Compared with “CATTGATAATTCAGTTTCATTGCACTTTGCGCCTAGGGAGATTAGAGTATCGGTCGA”, “ACTCCTTTGCTTATCTGATAAGTCCATACCGCCTAGGGAGATTAGAGTATCGGTCGA” is lower in binding signal: 4.01 log2 normalized intensity for the first, 1.53 log2 normalized intensity for the second.

Going from “ACTCAGGATACCTAAGCCCCATGCTGATAAGCCTAGGGAGATTAGAGTATCGGTCGA” to “GACTTTGAACTTCATGTGTGGTGCAGATTCGCCTAGGGAGATTAGAGTATCGGTCGA”, the binding signal rises from 1.32 log2 normalized intensity to 1.97 log2 normalized intensity.

Compared with “AGCTGGACTTTGAACTTCATGTGTGGTGCAGCCTAGGGAGATTAGAGTATCGGTCGA”, “ATCTAAGCTGGACTTTGAACTTCATGTGTGGCCTAGGGAGATTAGAGTATCGGTCGA” is higher in binding signal: 6.21 log2 normalized intensity for the first, 7.91 log2 normalized intensity for the second.

First: CTTTGGACTTTTGAACTAAGGCTGGAATGAGCCTAGGGAGATTAGAGTATCGGTCGA
Second: CCTAAATCTAAGCTGGACTTTGAACTTCATGCCTAGGGAGATTAGAGTATCGGTCGA
The binding signal of the first is lower: 2.92 log2 normalized intensity for the first, 8.99 log2 normalized intensity for the second.

“TGAGACTTTGGACTTTTGAACTAAGGCTGGGCCTAGGGAGATTAGAGTATCGGTCGA” gave a binding signal of 4.72 log2 normalized intensity.
